# A number with no mark means an inactive call. The rule behind the calls is not given here.
# System: Imidazoline I2
# Test: CYP450 and receptor off-target profile – biochemical, Ricerca HitProfilingScreen, selectivity assay for S1P4 agonist project, late-stage follow-up (AID 504400)
# Conditions: Ricerca radioligand binding/enzyme panel plus CYP450, Central, at 10 µM, hits give high values
structure (smiles),measurement,value
Clc1ccc(OCCOc2ccc(Br)nc2Br)c(Cl)c1,inhibition,9%

# From PubChem BioAssay AID504400 (The Scripps Research Institute Molecular Screening Center, 2011)
